Screen size: about 340,000 compounds; about 2,100 (0.62%) were called active.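 Rule for the calls: active = first-screen hits whose inhibition reached a set limit at any dose in the follow-up dose series; inconclusive = inhibition above the set first-screen limit but never retested; inactive = the rest.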 These entries were drawn from the full list. Measured potencies and affinities stand elsewhere.
What follows are compounds tested against Rac GTPase-activating protein 1 (Homo sapiens) (UniProt Q9H0H5) (assay: MgcRacGAP GTPase-activating activity inhibitors, confirmation, biochemical, ADP Hunter fluorescence, primary and confirmatory (AID 624330;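 note: fluorescence reports GDP produced by GAP-driven GTP hydrolysis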)). Settings: MgcRacGAP-stimulated Rac1 GTP hydrolysis, at 30 µM, active compounds read high, GST-tagged Rac1 F28L mutant substrate.
Chain of Rac GTPase-activating protein 1 (Homo sapiens) (Q9H0H5 whole entry, looked up): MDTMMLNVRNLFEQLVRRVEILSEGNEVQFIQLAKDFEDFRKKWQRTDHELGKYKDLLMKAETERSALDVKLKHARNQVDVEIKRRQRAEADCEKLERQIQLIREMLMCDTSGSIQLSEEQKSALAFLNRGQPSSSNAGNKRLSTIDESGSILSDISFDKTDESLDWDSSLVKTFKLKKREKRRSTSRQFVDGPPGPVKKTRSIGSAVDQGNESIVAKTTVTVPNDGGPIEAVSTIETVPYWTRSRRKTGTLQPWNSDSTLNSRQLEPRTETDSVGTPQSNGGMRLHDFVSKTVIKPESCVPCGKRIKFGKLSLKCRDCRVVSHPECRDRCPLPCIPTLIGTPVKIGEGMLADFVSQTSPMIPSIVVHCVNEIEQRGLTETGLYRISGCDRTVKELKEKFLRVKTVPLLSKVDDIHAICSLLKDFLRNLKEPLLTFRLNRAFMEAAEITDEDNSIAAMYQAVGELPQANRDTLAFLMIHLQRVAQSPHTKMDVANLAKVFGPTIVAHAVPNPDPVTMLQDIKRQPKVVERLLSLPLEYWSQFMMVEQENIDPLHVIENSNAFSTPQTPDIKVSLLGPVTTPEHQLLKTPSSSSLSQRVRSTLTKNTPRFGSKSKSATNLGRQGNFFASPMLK

| Structure (SMILES) | inhibition |
| --- | --- |
| C/C=C/c1ccc(OCCN2CCc3ccccc3C2)c(OC)c1 | 17.9% (inactive) |
| Cc1ccc(C)c(NC(=O)CN(C)C(=O)c2cc([N+](=O)[O-])ccc2N2CCOCC2)c1 | 5.45% (inactive) |
| Cc1ccc(SCC(=O)OCC(=O)N(CC(C)C)C2CCS(=O)(=O)C2)cc1C (centres undefined) | 9.24% (inactive) |
| O=C(COC(=O)COc1ccc(Cl)cc1Br)NC1CC1 | -1.39% (inactive) |
| O=C(NCCN1CCOCC1)c1ccc(CS(=O)c2ccccc2Cl)o1 (centres undefined) | -0.13% (inactive) |
| COc1ccc(N2CCN(Cc3nc4sc(C)c(C)c4c(=O)[nH]3)CC2)cc1 | -6.7% (inactive) |
| COc1cc(/C=C2/NC(=O)N(Cc3ccccc3F)C2=O)cc(OC)c1O | 26.3% (inactive) |
| COc1ccc(/C=C2/NC(=O)N(Cc3ccccc3F)C2=O)cc1OC | 5.3% (inactive) |
| CSc1ccc(CN2CCC(n3nccc3NC(=O)C3CCOC3)CC2)cc1 (centres undefined) | 3.42% (inactive) |
| CC(=O)Nc1ccc(NC(=O)CCc2ccc(C)o2)cc1 | 10.6% (inactive) |
| CC(=O)c1ccc(NC(=O)C[n+]2cccc(C)c2)cc1 | 8.06% (inactive) |
| Cc1ccc[n+](CC(=O)Nc2ccc(C)c(C)c2)c1 | -1.74% (inactive) |
| Cc1ccc(NC(=O)CCc2ccc(C)o2)cc1 | -3.13% (inactive) |
| CCOC(=O)C1C(c2cc(OC)c(O)c(OC)c2)NC(=S)NC1(O)C(F)(F)F (centres undefined) | 4.21% (inactive) |
| Cc1ccc(CNC(=O)C(c2ccccc2)c2ccccc2)cc1 | 6.74% (inactive) |
| COc1ccc(S(=O)(=O)NNC(=O)c2cc3ccccc3o2)cc1 | 9.6% (inactive) |
| O=C(NC1CC1)c1cc(F)c(F)cc1Cl | 6.75% (inactive) |
| O=C(/C=C/c1ccc(Br)o1)Nc1nccs1 | -0.09% (inactive) |
| Nc1ccc2c(c1)OC1(CCCCC1)O2 | 22.8% (inactive) |
| O=C(Nc1ccc2c(c1)OC1(CCCC1)O2)C1CC1 | 9.85% (inactive) |
| CC(O)[C@H]1CNC(=O)C(=O)N1CCc1cccc(F)c1 (some centres undefined) | 5.42% (inactive) |
| COc1ccc(CN2CCC(C(=O)N3CCN(c4ccccc4F)CC3)CC2)cc1OC | 8.86% (inactive) |
| O=C(C1CC1)N1CCN(Cc2ccccc2)CC1 | 7.23% (inactive) |
| COc1ccccc1N1CCN(Cc2ccc(Br)o2)CC1 | 29.6% (inactive) |
| COc1cc(CN2CCN(c3cccc(C)c3C)CC2)cc(OC)c1O | 27% (inactive) |

| Structure (SMILES) | inhibition |
| --- | --- |
| COc1ccccc1N1CCN(Cc2ccsc2)CC1 | 25.3% (inactive) |
| CCOc1ccc(CN2CCC(C(=O)N3CCN(c4ccccc4F)CC3)CC2)cc1OC | 23.7% (inactive) |
| CCN1CCN(C(=O)C2CCN(Cc3cc(Cl)ccc3O)CC2)CC1 | 12.1% (inactive) |
| COc1cc(CN2CCC(C(=O)N3CCN(c4ccccc4F)CC3)CC2)cc(OC)c1O | 23.4% (inactive) |
| CCC(C)NC(=O)C1c2ccccc2C(=O)N1Cc1ccc(F)cc1 (centres undefined) | 8.48% (inactive) |
| COc1ccc(NC(=O)CCCC(=O)O)cc1Cl | 4.87% (inactive) |
| CC(=O)c1ccc(S(=O)(=O)NCCC(=O)OC(C)C(=O)Nc2ccc(F)cc2)cc1 (centres undefined) | 5.33% (inactive) |
| N#C/C(=C\c1cn(CC(=O)N2CCCCC2)c2ccccc12)C(=O)NCc1ccc2c(c1)OCO2 | 8.24% (inactive) |
| Cc1cc(NC(=O)c2ccc(C#N)cc2)n(-c2ccccn2)n1 | 4.99% (inactive) |
| N#Cc1ccc(OCc2nnc(SCC(=O)N3CCCc4ccccc43)n2-c2ccccc2)cc1 | 3.45% (inactive) |
| CCCCN(C)CCNC(=O)Cn1c(=O)sc2ccccc21 | 5.94% (inactive) |
| NC(N)=Nc1ccc(C=C2C=Cc3ccccc32)cc1 | 1.28% (inactive) |
| C=CCN(CC=C)Cc1nc(N)nc(Nc2ccccc2C)n1 | 6.1% (inactive) |
| CC1(C)CC(=O)C([N+](=O)[O-])=C(NCCCC(=O)O)C1 | 6.3% (inactive) |
| CCOC(=O)CN=C1CC(C)(C)CC2=C1Sc1ncnc(N(C)C)c1N2 | 6.53% (inactive) |
| Cc1ccc(S(=O)(=O)/N=C/N(C)C)cc1 | 4.85% (inactive) |
| O=C(NCc1ccco1)c1ccc(S(=O)(=O)N2CCOCC2)cc1 | 12.1% (inactive) |
| CCOC(=O)c1ccc(NC(=O)Nc2c(C)nn(C)c2C)cc1 | 6.05% (inactive) |
| COc1ccc(CCNc2ccc(N3C(=O)CC(C)C3=O)cc2[N+](=O)[O-])cc1 (centres undefined) | 3.45% (inactive) |
| CC1CC(=O)N(c2ccc(NCCc3ccccc3)c([N+](=O)[O-])c2)C1=O (centres undefined) | 12.4% (inactive) |
| COCCNC(=O)C1CCCN(S(=O)(=O)c2c(C)noc2/C=C/c2cccs2)C1 (centres undefined) | 5.26% (inactive) |
| Cc1cc(Cc2cc(C)c(N)cc2C)c(C)cc1N | 11.3% (inactive) |
| Cc1cc(C)c(N)cc1C | 5.41% (inactive) |
| COc1ccc(S(=O)(=O)N(C)C[C@H]2Oc3c(NC(=O)C4CC4)cccc3C(=O)N([C@H](C)CO)C[C@@H]2C)cc1 | 13.9% (inactive) |
| CCc1ccc(Nc2oc(C)cc(=O)c2C(C)=O)cc1 | 2.6% (inactive) |

| Structure (SMILES) | inhibition |
| --- | --- |
| CC(=O)c1c(Nc2cccc(F)c2)oc(C)cc1=O | 8.68% (inactive) |
| O=C(c1cccc(NS(=O)(=O)c2ccc(Br)cc2)c1)N1CCN(c2ccccc2O)CC1 | -1.11% (inactive) |
| CC(O)CNc1nc2ccccc2n1CC(=O)NC12CC3CC(CC(C3)C1)C2 (centres undefined) | -6.35% (inactive) |
| O=C(Nc1ccccc1)c1cccc(NC(=O)c2ccco2)c1 | 11.5% (inactive) |
| Clc1cccc(Cl)c1OCCOCCNCc1ccccc1 | 22.1% (inactive) |
| Cc1cc(Cl)cc(C)c1OCCNCc1ccccc1 | 26.3% (inactive) |
| O=[N+]([O-])c1ccccc1OCCOc1ccccc1[N+](=O)[O-] | 7.67% (inactive) |
| Cc1cc(OCCOCCN(C)C)ccc1Cl | 9.69% (inactive) |
| CCc1cc(OCCCCNCc2ccccc2)ccc1Cl | 28.9% (inactive) |
| CCOc1ccc(OCCOCCNCCOC)cc1 | 12.8% (inactive) |
| O=[N+]([O-])c1ccccc1OCCCNCc1ccccc1 | 21.2% (inactive) |
| CCCOc1ccc(OCCOCCNCc2ccccc2)cc1 | 19.2% (inactive) |
| CC1(c2nnc(-c3cccc(Cl)c3)o2)CC(c2ccccc2)=NO1 (centres undefined) | 6.54% (inactive) |
| CCN(CC)CCCNC(=O)C1CCCN(c2nnc(N3CCCC3=O)s2)C1 (centres undefined) | 8.15% (inactive) |
| Cc1ccccc1C(=O)N1CCC(C(=O)Nc2ccccn2)CC1 | 3.54% (inactive) |
| CC1CCCC(C)N1CC(O)COC1CCC(C(C)(C)C)CC1 (centres undefined) | 8.37% (inactive) |
| CC(C)(C)c1cccc(OCCCSc2ncccn2)c1 | 4.61% (inactive) |
| O=C(N/C(=C/c1ccc(Br)cc1)C(=O)N1CCCCC1)c1ccccc1F | 8.71% (inactive) |
| Cc1ccc(OCCNCc2ccccc2)c(C)c1 | 20.6% (inactive) |
| C=CCNCCCCOc1c(Cl)cc(C)cc1Br | 29.7% (inactive) |
| Cc1cc(C)c(OCCCNCc2ccccc2)c(Br)c1 | 26.8% (inactive) |
| COCCNCCCCOc1c(Cl)cc(C)cc1Br | 27.8% (inactive) |
| Cc1cc(Cl)c(OCCCNCc2ccccc2)c(Br)c1 | 30.3% (inactive) |
| Cc1cc(C)c(C)c(OCCOCCNCc2ccccc2)c1 | 17.1% (inactive) |
| Cc1cc(C(=O)CSc2ccc3c(c2)OCCO3)c(C)n1C1CC1 | 6.62% (inactive) |

| Structure (SMILES) | inhibition |
| --- | --- |
| COc1ccc(C(=O)/C=C/c2ccccc2OC)c(OC(=O)c2ccc([N+](=O)[O-])cc2)c1 | 8.99% (inactive) |
| COc1cccc(C2C(C(=O)c3cccs3)=C(O)C(=O)N2CCN2CCOCC2)c1 (centres undefined) | -8.26% (inactive) |
| O=C(NCc1ccccc1Cl)C1CCC(=O)N1Cc1ccc(F)cc1 (centres undefined) | 11.4% (inactive) |
| CN(CCOc1ccccc1)C(=S)Nc1ccc(OC(F)F)cc1 | 5.1% (inactive) |
| O=C(c1ccc(Cl)cc1)N1CCN(C(=O)C2CCCCC2)CC1 | 7.43% (inactive) |
| O=C1N/C(=C\c2ccccc2)C(O)=C1C=NCc1ccccc1 | 3.17% (inactive) |
| O=C1N/C(=C/c2ccc(Br)cc2)C(O)=C1C=NCc1ccccc1 | 3.27% (inactive) |
| COc1cc(NC(=O)CN2CCC(C(N)=O)(N3CCCCC3)CC2)c(OC)cc1Cl | 0.16% (inactive) |
| CCOc1ccc(/C=N/NC(=O)c2c(-c3ccccc3)noc2C)cc1 | 10.9% (inactive) |
| CCCOc1ccc(/C=N/NC(=O)c2c(-c3ccccc3)noc2C)cc1OC | 7.42% (inactive) |
| Cc1onc(-c2ccccc2)c1C(=O)N/N=C/c1cccc(O)c1 | 8.34% (inactive) |
| COc1cc(/C=N/NC(=O)c2c(-c3ccccc3)noc2C)cc(OC)c1OC | 7.95% (inactive) |
| CCOC(=O)c1c(C)n(C)c2cc(Br)c(C)cc12 | -1.61% (inactive) |
| CCc1nnc(NS(=O)(=O)c2ccc(N=Cc3c(C)[nH]n(-c4cccc(Cl)c4)c3=O)cc2)s1 | 9.47% (inactive) |
| Cc1nn(C)cc1CNC(=O)c1ccccc1Br | -6.9% (inactive) |
| CC(Oc1ccc2ccc(=O)oc2c1)C(=O)c1ccccc1 (centres undefined) | 8.03% (inactive) |
| NCCNC(=O)c1c(NC(=O)c2ccccc2)sc2c1CCCC2 | 10.3% (inactive) |
| CN(C)CCNC(=O)c1c(NC(=O)c2ccccc2)sc2c1CCCC2 | 11.8% (inactive) |
| CCCC(=O)Nc1cc(C)c(NC(=O)c2ccncc2)cn1 | 1.4% (inactive) |
| CCOc1ccccc1NC(=O)COC(=O)C1CCC1 | 6.3% (inactive) |
| O=C(O)Cn1cc(/C=C2\SC(=O)N(c3ccccc3)C2=O)c2ccccc21 | 0.86% (inactive) |
| O=C1OC2(CCCC2)OC(=O)C1=Cc1c[nH]c2ccccc12 | 10.5% (inactive) |
| O=C(O)Cn1cc(/C=C2/NC(=O)N(c3ccc(Cl)cc3)C2=O)c2ccccc21 | 8.99% (inactive) |
| O=C1CCCC(=O)C1=Cc1c[nH]c2ccccc12 | 8.99% (inactive) |
